Assay outcomes (PubChem)
KAT2A inh: inhibitors of human GCN5L2 histone acetyltransferase; GCN5L2 HAT assay, ThioGlo1 CoA-SH fluorescence; AID 504327; hit rate 0.21% among 390,000; Potency, µM (titrated, usually from 58.9 µM), without a hit: top-dose activity change, negative = inhibition, most hits filed as inhibitors
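Fluorescence readout, Ex340nm/Em540nm: ThioGlo1 (50uM final) reacts with free CoA thiol released as 20nM GCN5L2 acetylates H3(1-25) peptide (75uM) using acetyl-CoA (70uM). Compound and enzyme sat 15 min beforehand; 20 min room-temperature reaction.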
VDR inhibitor: inhibitors of human vitamin D receptor; P11473; VDR-SRC2-3 peptide fluorescence polarization, 2 h; Potency, µM, for the others: max response, negative = inhibition, usual class: inhibitors; hit rate 0.93% among 400,000
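Reagent solutions, kept cold and dark, are dispensed first; compounds are then pinned in at 23 nl, plates briefly spun, and incubated 2 h at ambient temperature. Inhibition of VDR–SRC2-3 peptide binding is read by fluorescence polarization.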
12-LOX inh: inhibitors of human 12S-lipoxygenase ALOX12 | P18054 | purified 12hLO, xylenol orange hydroperoxide absorbance | Potency, µM (top dose mostly 108 µM), for the others: at the top dose activity change, negative = inhibition, hits mostly inhibitors | hit rate 1.1% among 580,000
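Purified human 12hLO (150 nM final) in 25 mM Hepes, 0.01% Triton X-100, pH 7.0 was preincubated 15 min at room temperature with compound. Then 40 uM arachidonic acid was added, 30 min. Hydroperoxide was read by Fe-XO absorbance ratio 573/405 nm.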
PLK1 PBD block: PLK1 (human) polo-box domain binding inhibition | P53350 | Plk1 PBD binding of FITC phosphopeptide, fluorescence polarization | Potency, µM, without a hit: max response, negative = inhibition, actives largely listed as inhibitors | hit rate 2.8% among 360,000 | AID 720504; note: series mostly up to about 57 µM; nearly all actives have a fitted effect of over 65% in size
Target sequence (P53350 whole entry, looked up, the tested form may be a part): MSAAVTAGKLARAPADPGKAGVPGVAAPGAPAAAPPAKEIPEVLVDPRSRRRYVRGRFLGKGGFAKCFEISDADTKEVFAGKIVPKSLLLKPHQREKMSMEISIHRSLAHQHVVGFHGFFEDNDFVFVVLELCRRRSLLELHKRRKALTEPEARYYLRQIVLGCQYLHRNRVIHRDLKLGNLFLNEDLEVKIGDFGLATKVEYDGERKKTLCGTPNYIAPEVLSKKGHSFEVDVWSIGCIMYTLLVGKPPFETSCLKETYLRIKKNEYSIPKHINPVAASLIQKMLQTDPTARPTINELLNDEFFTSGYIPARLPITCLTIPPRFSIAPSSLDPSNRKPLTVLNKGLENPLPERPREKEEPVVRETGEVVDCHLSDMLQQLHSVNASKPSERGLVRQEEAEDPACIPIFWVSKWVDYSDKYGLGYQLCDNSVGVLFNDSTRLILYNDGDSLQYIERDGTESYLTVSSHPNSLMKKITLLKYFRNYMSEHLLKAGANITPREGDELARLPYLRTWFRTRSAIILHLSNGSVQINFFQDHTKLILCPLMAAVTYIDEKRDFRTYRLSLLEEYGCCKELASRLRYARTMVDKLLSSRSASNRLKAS
Active calls of the source: *; ? = inconclusive; . = not tested or not shown; ! = not active in a repeat; [ ] = another dose, or the depositor's remark. Rows were chosen to be rich in hits. Some 3% of all compounds tested hit in one or more screens of this group. Calls come from the whole dose curve; as a rule, active = well fitted curve in the direction sought with a large enough effect; inconclusive = small, poorly fitted or top-dose-only effect, or another doubt; inactive = no such curve, though single readings can be large; an effect the other way counts as inactive or inconclusive. % is set by controls: 0 for no effect and ±100 for the full control effect; potency is the fitted concentration of half-maximal effect.

SMILES | KAT2A inh | VDR inhibitor | 12-LOX inh | PLK1 PBD block
CSCCC(NS(=O)(=O)c1cccs1)C(=O)Nc1ccc(C)c(Cl)c1 (stereo not drawn) | 0% | -1% | 50µM* | .
Cc1noc(-c2ccc(OCc3ccccc3F)cc2O)c1-c1ccccc1 | . | . | 6% | .
CCOC(=O)C1CCCN(C(=O)CSc2nc(C)cc(C)n2)C1 (stereo not drawn) | -4% | -1% | -6% | -14%
Nc1nc(SCC(=O)NCCO)nc2sc3c(c12)CCCC3 | 3% | -1% | -8% | 24µM*
NC(=O)C1CCN(C(=O)C2CCN(S(=O)(=O)Cc3c(F)cccc3Cl)CC2)CC1 | . | . | -4% | .
CCNC(=S)N1CCN(c2ccc([N+](=O)[O-])cc2)CC1 | 1% | -9% | ? | 30µM*
O=C(c1ccccc1Cl)N1C[C@@H](CO)[C@H](c2ccncc2)C1 | . | . | 15% | .
COc1ccc(N(C(=O)c2ccc(S(=O)(=O)N3CCOCC3)cc2)C2C=CS(=O)(=O)C2)cc1 (stereo not drawn) | 2.2µM* | 33% | 18% | -7%
COc1cccc(C(=O)O/N=C(\N)c2ccccn2)c1OC | -9% | ? | 16% | 24µM*
CN(C)C(=O)COc1ccccc1-c1noc(-c2ccc(S(=O)(=O)NC3CC3)o2)n1 | . | . | -23% | .
COC(=O)c1ccccc1NC1=C/C(=N\S(=O)(=O)c2cccs2)c2ccccc2C1=O | -11% | ? | -1% | 19µM*
Cc1c(CCOC(=O)C2C3CC4CC(C3)CC2C4)sc[n+]1CC(=O)c1ccc(Br)cc1 (stereo not drawn) | -15% | 7% | 40µM*! | 0%
CN(C(=O)c1ccc2c(=O)n3c(nc2c1)CCCCC3)c1ccccc1F | -10% | 4% | -11% | -14%
COCCn1cnc2c1c(=O)n(CC(=O)Nc1cccc(C)c1C)c(=O)n2Cc1ccccc1 | . | . | -4% | .
O=C(CSc1ncn[nH]1)Nc1cc(S(=O)(=O)N2CCCC2)ccc1Cl | 0% | -2% | 11% | 30µM*
Fc1ccc(C(Nc2ccccn2)c2c[nH]c3ccccc23)cc1 (stereo not drawn) | -3% | -16% | 6.3µM* | 8.4µM*
NS(=O)(=O)c1ccc(CCC(=O)Nc2nc3c(s2)CCCC3)cc1 | . | . | -6% | .
CC(C)N(Cc1ccc([N+](=O)[O-])cc1)c1ccccc1 | . | . | 20% | .
CCOC(=O)c1sc(NC(=S)NC(=O)C23CC4CC(CC(C4)C2)C3)cc1C | 1% | 3% | 35µM* | -4%
COc1ccc(C(=O)N2CCCC(C(=O)Nc3ccc(C)cc3)C2)c2ccccc12 (stereo not drawn) | . | . | 31% | .
CCc1cc(=O)oc2cc(OS(=O)(=O)c3sc(C(=O)OC)c(C)c3C(=O)OC)ccc12 | . | . | 43% | .
CC1=C[C@@H](CN2CCC(C(N)=O)CC2)[C@H](C(C)C)C[C@H]1Cc1nnc(-c2ccc(N(C)C)cc2)o1 | . | . | 48% | .
COc1cccc(CCC(=O)N2CCC3(CC2)NC(=O)N(c2cccc(F)c2)N3)c1 | . | . | 5.6µM* | .
CC(=O)Nc1nc(-c2ccc3c(c2)CCO3)cs1 | -13% | 4% | -19% | 3%
CN(C)/C=C/C(=O)c1ccc(-c2ccc(Cl)cc2Cl)o1 | -9% | ? | 1.6µM* | -30%
SMILES | KAT2A inh | VDR inhibitor | 12-LOX inh | PLK1 PBD block
Cc1cc(C)c(S(C)(=O)=O)c(Oc2ccccc2C)n1 | 1% | -13% | 7% | 21µM*
CCc1c(C)sc(NC(=O)Cn2nc(C)c([N+](=O)[O-])c2C)c1C(N)=O | -4% | ? | ? | 6µM*
Cc1ccc(-c2cc3ccccn3c2C=O)cc1C | . | . | 16µM* | .
COc1cc(-c2nnc3sc(Cc4ccccc4)nn23)cc(OC)c1OC | 6% | -16% | ? | 27µM*
O=C(O)c1ccc(N/N=C/c2cn(Cc3ccc(F)cc3)c3ccccc23)cc1 | -12% | ? | ? | 24µM*
CC1CCN(C(=S)c2ccc(N(C)C)cc2)CC1 | -21% | -4% | ? | 30µM*
Cc1cc(NC(=O)COC(=O)c2cc3ccccc3s2)no1 | . | . | -1% | .
COC(=O)[C@H]1[C@H](CO)[C@H]2Cn3c(ccc(Br)c3=O)[C@H]2N1Cc1ccccc1Cl | . | . | 35µM* | .
N#Cc1ccc(COC(=O)c2cc3ccccc3[nH]2)cc1 | . | . | -25% | .
COc1ccc(CCC(=O)N2CCC3(CC2)NC(=O)N(c2cccc(Cl)c2)N3)cc1 | . | . | 2µM* | .
CCOc1ccc(-c2nn[nH]n2)cc1OCC | 1% | 43% | -10% | 3%
CCCCC(C=O)NC(=O)C(CC(C)C)NC(=O)OCc1ccccc1 (stereo not drawn) | -9% | ? | -1%[57.4 µM] | .
COc1ccc(/C=C(/NC(=O)c2ccccc2)C(=O)NC2CCS(=O)(=O)C2)cc1 (stereo not drawn) | 1% | ? | 4% | 15µM*
CCOC(=O)c1ccc2c(c1)C1C=CCC1C(C(=O)O)N2 (stereo not drawn) | 20µM* | . | . | .
CCc1cc(N2CCCC(OCc3ccccn3)C2)n2nc(C)c(C)c2n1 (stereo not drawn) | . | . | 69% | .
COc1cc(/C=N/n2c(-c3n[nH]c4c3CCC4)n[nH]c2=S)cc(OC)c1O | 0% | -3% | ? | -26%
COc1ccc(Nc2cc(-n3ncc(C(C)=O)c3C)nc(C)n2)cc1 | . | . | -3% | .
Nc1nc2c(s1)C(c1ccc(F)cc1F)CC(=O)N2 (stereo not drawn) | . | . | 13µM* | .
COC(=O)c1ccc(CNC(=O)c2cc(OC)cc(OC)c2)cc1 | . | . | 26% | .
CN1/C(=C\C=C2/C(=O)Oc3ccccc3C2=O)C(C)(C)c2ccccc21 | -16% | -10% | 12% | -106%
NC(N)=NN=Cc1ccnc2ccccc12 | . | . | ? | -11%
COC(=O)/C(=C\C=C\c1ccccc1)NC(=O)c1ccccc1 | -21% | -21% | 23% | 13µM*
COc1cccc(NC(=O)c2sc3nc(C)c(C(=O)Nc4ccc(C)cc4C)c(-c4cccs4)c3c2N)c1 | 18µM* | -24% | -17% | .
CCNC(=O)c1sc(=S)n(CC)c1N | -15% | -9% | ? | 27µM*
COc1ccccc1NC(=O)c1ccccc1C(=O)Nc1ccccc1OC | -20% | -11% | 11% | -6%
C/C(=N\NC(=O)c1ccccc1O)C1C(=O)c2ccccc2C1=O | -25% | 8% | -3% | -1%
O=S(=O)(Nc1ccccc1F)c1cccc(NC(=S)NCCN2CCOCC2)c1 | ? | 35µM* | -84% | 0.95µM*
Cc1cc(C)c(NC(=O)OCCN2CCOCC2)c(C)c1 | -4% | -20% | 0% | 2.7µM*
